Screens from PubChem.
Sampled rows, rich in hits. Any-hit rate of the full collection: about 1.5%.
MEX-5 binding: MEX-5 zinc finger RNA-binding disruptors – biochemical, C. elegans, fluorescence polarization, MLPCN library, primary screen | 0.38% of 300,000 active | activity score (negative = inhibition of binding), % at 10 µM | AID 1832, 2009 | MEX-5/FITC-TCR2 RNA binding; active compounds read low | Zinc finger protein mex-5 (Caenorhabditis elegans), Q9XUB2;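 active = inhibition past about -25% in most replicates, and total fluorescence under double the plate's negative control median, limit read from the data; inconclusive = replicates evenly split on the limit, or fluorescence at least double controls; inactive = too little inhibition in most replicates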;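 also: 0% = DMSO and -100% = 5 µM competing unlabeled TCR2 RNA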
GLD-1 RNA inh: GLD-1/TGE RNA complex disruptors, primary screen, biochemical, fluorescence polarization. Female germline-specific tumor suppressor gld-1 (Caenorhabditis elegans), Q17339. purified GLD-1 + fluorescein TGE RNA. inhibition, % at 5.96 µM. 0.44% of 320,000 active. AID 2280, 2010;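 active = percent inhibition above a per-plate cutoff, the plate mean of test compounds plus 3 SD, cut at about 30% in these data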;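 also: 0% = DMSO wells with GLD-1 and probe and 100% = wells lacking GLD-1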
BCLXL inh: inhibitors of human Bcl-xL, primary screen, biochemical, fluorescence polarization, HTS; GST-Bcl-xL / FITC-Bim BH3 peptide fluorescence polarization; inhibition, % at 10.9 µM; 0.7% of 320,000 active;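 active = inhibition above the mean of all tested compounds plus 3 SD, cutoff set per campaign, cut at about 30% in these data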;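 also: 0% = DMSO wells and 100% = unlabeled Bim-BH3 peptide competitor; inhibitors lower millipolarization by displacing the labeled peptide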
IDE inh: human IDE inhibitors in live cells, primary screen, fluorescence polarization, HEK cells, FAbetaB substrate; 0.41% of 320,000 active; FAbetaB cleavage; inhibition, % at 5.59 µM; Insulin-degrading enzyme (Homo sapiens), P14735;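 active = percent inhibition above the average of all tested compounds plus 3 SD, set per screening campaign, cut at about 16% in these data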;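 also: IDE supplied by intact live HEK cells; FP after avidin binding of uncleaved biotin substrate so inhibition keeps polarization high; 0% = DMSO wells and 100% = 60 µM reference IDE inhibitor Ii1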
Target sequence (P14735 whole entry, looked up): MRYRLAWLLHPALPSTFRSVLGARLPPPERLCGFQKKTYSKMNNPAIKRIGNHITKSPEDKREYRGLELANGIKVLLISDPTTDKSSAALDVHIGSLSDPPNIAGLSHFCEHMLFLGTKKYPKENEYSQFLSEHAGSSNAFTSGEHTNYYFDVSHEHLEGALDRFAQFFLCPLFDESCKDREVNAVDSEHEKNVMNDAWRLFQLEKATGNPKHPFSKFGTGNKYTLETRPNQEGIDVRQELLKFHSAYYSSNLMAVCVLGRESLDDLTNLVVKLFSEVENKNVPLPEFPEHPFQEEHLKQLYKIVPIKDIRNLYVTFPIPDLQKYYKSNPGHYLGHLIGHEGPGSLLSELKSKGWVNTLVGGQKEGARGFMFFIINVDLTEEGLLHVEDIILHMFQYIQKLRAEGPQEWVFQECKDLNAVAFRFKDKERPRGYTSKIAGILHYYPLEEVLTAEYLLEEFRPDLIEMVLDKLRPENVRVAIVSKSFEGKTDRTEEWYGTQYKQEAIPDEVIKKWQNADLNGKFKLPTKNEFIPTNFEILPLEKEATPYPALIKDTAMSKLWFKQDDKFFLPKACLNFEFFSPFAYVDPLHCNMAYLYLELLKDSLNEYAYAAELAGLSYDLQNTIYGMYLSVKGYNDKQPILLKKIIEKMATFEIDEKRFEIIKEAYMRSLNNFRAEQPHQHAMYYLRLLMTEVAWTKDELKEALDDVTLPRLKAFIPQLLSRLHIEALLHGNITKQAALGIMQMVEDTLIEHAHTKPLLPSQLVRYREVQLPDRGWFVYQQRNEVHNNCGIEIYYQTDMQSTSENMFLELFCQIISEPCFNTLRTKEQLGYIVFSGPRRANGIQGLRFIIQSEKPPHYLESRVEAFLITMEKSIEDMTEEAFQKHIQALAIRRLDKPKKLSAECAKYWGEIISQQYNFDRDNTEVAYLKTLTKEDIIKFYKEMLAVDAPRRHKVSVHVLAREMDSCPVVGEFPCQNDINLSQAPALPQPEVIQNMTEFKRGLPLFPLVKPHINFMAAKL
IDE cell activ: human IDE activators in live cells, primary screen, fluorescence polarization, HEK cells, FAbeta-B substrate; Insulin-degrading enzyme (Homo sapiens), P14735; FAbeta-B cleavage; 0% vehicle, 100% cell-free pure enzyme wells; AID 493087, 2011; 0.073% of 340,000 active; activation, % at 5.96 µM;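 active = activation above the mean of all tested compounds plus 3 SD, set per screening campaign, cut at about 17% in these data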
MCL1-BIM inh: inhibitors of MCL1 binding to BIM-BH3, primary screen, biochemical, fluorescence polarization; Induced myeloid leukemia cell differentiation protein Mcl-1 (Homo sapiens), Q07820; GST-MCL1 / FITC-Bim-BH3 fluorescence polarization; inhibition, % at 10.9 µM; 0.68% of 320,000 active;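 active = inhibition above the mean inhibition of all tested compounds plus 3 SD, set per campaign, cut at about 40% in these data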;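 also: 0% = DMSO wells and 100% = unlabeled Bim-BH3 peptide control; higher means more loss of mP so more displacement of Bim peptide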
IDE inh confirm: human IDE inhibitors in live cells, confirmation, fluorescence polarization, HEK cells, FAbetaB substrate; shares compounds with IDE inh; FAbetaB cleavage; inhibition, % at 5.59 µM; 51% of 1,200 active;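 active = mean inhibition across triplicate wells above the cutoff set by the earlier primary insulin-degrading enzyme screen, cut at about 16% in these data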;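 also: 0% = DMSO wells and 100% = 60 µM reference IDE inhibitor Ii1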
HEK293 tox: cytotoxicity in HEK cells, cytotoxicity control for IDE inhibitor project, cell-based, luminescence | inhibition, % at 5.59 µM | AID 449730, 2010 | shares compounds with IDE inh | 28% of 1,200 active | HEK293 cytotoxicity, ATP luminescence; in the data active = inhibition above about 22%;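 also: 0% = vehicle wells and 100% = reference cytotoxic drug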
Active calls of the source: *; u = inconclusive; x = no result shown.

SMILES	MEX-5 binding	GLD-1 RNA inh	BCLXL inh	IDE inh	IDE cell activ	MCL1-BIM inh	IDE inh confirm	HEK293 tox
Cc1ccccc1NC(=O)CSc1n[nH]c(-c2ccco2)n1	0.5	-2.4	1.0	13.1	-3.8	3.8	x	x
CCN(CC)c1ccc2cc(C(C)=O)c(=O)oc2c1	0.3	-152.8	-76.0	35.3*	-36.9	-138.4	17.9*	9.8
CCOC(=O)c1oc2c(CN3CCN(C)CC3)c(O)c(CC)cc2c(=O)c1-c1nc2ccccc2s1	x	x	x	x	-4.7	x	x	x
O=C(CNC(=O)c1ccc(S(=O)(=O)N2CCCC2)cc1)N/N=C/c1ccc(Cl)cc1	-0.6	0.9	3.4	7.0	-3.8	-2.2	x	x
Cc1ccc2c(c1)N(CC(=O)NCC(C)c1ccccc1)C(=O)c1cccnc1O2 (stereo not given)	1.3	-6.6	2.8	-1.3	4.1	4.5	x	x
Cc1c(-n2cc(C(=O)c3cc(F)ccc3O)cc(C#N)c2=O)c(=O)n(-c2ccccc2)n1C	-3.4	7.3	16.2	11.0	-10.0	14.2	x	x
C=CCOC(=O)C1=C(C)OC(N)=C(C#N)C1c1ccoc1 (stereo not given)	-0.5	-62.1	-28.6	44.8*	-18.3	-51.0	40.0*	5.2
Cc1oc(C)c2c(=O)ccc3c(c12)OC(N)=C(C#N)C3c1ccccc1Cl (stereo not given)	-8.3	16.6	28.5	30.5*	-75.6	16.6	25.9*	13.7
ClC(Cl)(c1nnnn1-c1ccccc1)c1nnnn1-c1ccccc1	x	11.4	-17.2	59.5*	-25.6	-10.2	9.7	120.8*
COc1cccc(C(=O)Nc2nc(-c3ccncc3)cs2)c1	0.0	-6.9	-35.0	26.4*	-11.7	-29.4	12.5	10.9
CC(C)/C=C1\CC/C(=C\c2ccc(N(C)C)cc2)C1=O	u	-107.7	-83.8	67.6*	-177.0	-193.6	144.2*	13.2
Cc1ccc(-c2cn(-c3ccccc3)c(SCC(=O)NC3CCS(=O)(=O)C3)n2)cc1C (stereo not given)	1.6	-1.1	-7.8	3.0	-4.9	-8.6	x	x
COc1cc(-c2noc(CCCC(=O)Nc3cccnc3)n2)cc(OC)c1OC	1.3	1.1	-0.4	16.2*	5.4	-2.8	0.1	6.4
O=C(NC1CCC(O)CC1)c1ccc(NS(=O)(=O)c2cccc([N+](=O)[O-])c2)cc1 (stereo not given)	x	-7.5	-0.7	7.0	7.0	2.3	x	x
CSc1ccc(/C=C(/NC(=O)c2ccco2)C(=O)N2CCOCC2)cc1	1.6	3.0	3.4	0.2	-0.9	1.8	x	x
COc1cc(/C=c2\s/c(=C(/C#N)C(=O)N3CCCC3)n(-c3ccccc3)c2=O)ccc1O	u	-9.0	-5.6	28.2*	-120.4	-8.1	151.5*	29.5*
COc1cc(/C=C(\C#N)C(=O)NCCc2ccccc2)cc(OC)c1O	3.5	-81.6	-28.8	44.2*	-62.4	-43.1	76.2*	12.3
O=C(CS(=O)(=O)c1cn(Cc2ccc(Cl)cc2)c2ccccc12)N1CCCC1	1.3	5.3	5.3	-0.4	2.0	7.3	x	x
CCN(CC)c1ccc(/C=C(/C#N)c2nc3ccc(C)cc3[nH]2)c(OC(C)C)c1	-14.7	6.2	41.6*	136.2*	-113.0	23.5	152.4*	23.1*
Cc1cc(C(F)(F)F)c2c(N)c(C(=O)NC3CC3)sc2n1	-1.3	-11.4	-0.6	7.9	-1.6	-10.1	x	x
Cc1ccccc1N(CC(=O)Nc1ccccc1C(=O)O)S(C)(=O)=O	1.3	4.6	5.5	23.2*	-34.4	1.0	14.1	5.7
O=C(c1cnn2c(C(F)(F)F)cc(-c3ccc4c(c3)OCO4)nc12)N1CCCCC1	-1.4	4.9	1.5	5.1	-6.0	3.3	x	x
CCN(CC)C(=O)Cn1c(C)c(/C=C/c2cc[n+](C)cc2)c2ccccc21	u	60.3*	-98.1	26.3*	-12.6	-214.8	24.4*	13.0
CCOC(=O)N1CCN(S(=O)(=O)N2CCCC(C(=O)NC(C)c3ccccc3)C2)CC1 (stereo not given)	1.7	-3.7	-4.1	18.3*	-0.9	-2.7	7.3	9.8
COc1cc(/C=C2\SC(N)=NC2=O)cc(Cl)c1O	4.5	-75.5	-29.4	25.6*	-42.0	-52.1	46.6*	12.2
SMILES	MEX-5 binding	GLD-1 RNA inh	BCLXL inh	IDE inh	IDE cell activ	MCL1-BIM inh	IDE inh confirm	HEK293 tox
Cc1ccc(C(=O)Nc2cccc(C(=O)N/N=C/c3ccc(F)cc3)c2)cc1	-0.9	6.6	1.3	3.8	-1.9	3.3	x	x
CC(=O)c1ccc2c(c1)c(C#N)c1ccccc1[n+]2[O-]	u	x	x	x	8.3	x	x	x
O=c1/c(=C\c2ccc(O)cc2)sc2n1C(c1ccccc1)C(c1ccccc1)=NN=2 (stereo not given)	-13.7	-20.6	-18.8	19.3*	-49.0	-24.7	141.3*	12.5
CCOC(=O)c1c(C)[nH]c(C)c1C(=O)COC(=O)c1cccs1	x	-7.3	x	9.0	1.8	x	x	x
O=C(COC(=O)c1ccc(-n2cnnn2)cc1)Nc1cc(Cl)ccc1F	x	7.2	-0.2	5.8	1.6	-1.5	x	x
O=C(Nc1ccccc1Cl)N1CCCN(c2nc(-c3ccccc3)ns2)CC1	0.5	-1.1	2.1	20.7*	-14.8	2.6	8.0	31.4*
CCN1/C(=C/C=C/c2oc3ccc4ccccc4c3[n+]2CC)Oc2ccc3ccccc3c21	5.3	-69.3	80.1*	82.2*	x	134.6*	133.5*	112.2*
O=C(O)c1cccc(N2C(=O)c3cccc4cccc(c34)C2=O)c1	1.4	x	x	x	8.9	x	x	x
Cc1ccc(C2C(C#N)=C(N)SC(N)=C2C#N)cc1	x	x	x	x	-8.8	x	x	x
COc1ccc(-c2nnc3ccc(SCC(=O)Nc4nccs4)nn23)cc1OC	0.8	1.7	5.2	5.1	-1.1	15.4	x	x
Cc1nnc(-c2ccccc2)c(=O)n1/N=C/c1c(O)ccc2ccccc12	-9.3	-126.0	-60.3	53.5*	-59.4	-101.9	39.8*	57.4*
O=C(COc1ccc(S(=O)(=O)N2CCOCC2)cc1)N1CCN(c2ccccc2)CC1	-0.2	-3.8	0.4	20.8*	-10.6	8.8	9.9	22.3*
CC1CCN(c2ccc3c(c2)S(=O)(=O)c2cccc(C(=O)NC[C@@H]4CCCO4)c2C3=O)CC1	x	-16.8	x	21.5*	-8.3	x	20.8*	26.2*
